# Laboratory results published in PubChem BioAssay (NCI).
# Compounds without any hit were thinned out: in the full panel of roughly 79,000, 15% have a hit. A number with no mark means an inactive call. Active and inactive are the calls of the source. Rule as the data show it: active = growth inhibition above about 70%; inactive = the rest.
# Experiment: NCI Yeast Anticancer Drug Screen. Data for the rad14 strain (AID 159);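 also: 0% = growth of vehicle-treated control cultures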
# Conditions: S. cerevisiae rad14 strain growth inhibition, hits give high values
# Protocol: Growth inhibition of yeast strains with defined genetic alterations is measured as a screen for potential anti-cancer activity. Selected strains with alterations in DNA damage repair or cell cycle control were exposed to compounds and growth inhibition was measured relative to vehicle treated controls. The strain used in this assay is rad14
Compound,growth inhibition (at 1.2 µM) [%],growth inhibition (at 3.7 µM),growth inhibition (at 11.0 µM),growth inhibition (at 33.0 µM),growth inhibition (at 100.0 µM)
O=C1C(=O)c2cccc([N+](=O)[O-])c2-c2ccccc21,11,20%,62%,99% (active),98% (active)
O=[N+]([O-])c1ccc2[nH]c3c(-c4ccccc4)nccc3c2c1,-1,-1%,85% (active),96% (active),95% (active)
CO[C@@]1([C@@H](Cl)c2ccccc2)C(=O)N(C)/C(=C\c2ccccc2)C(=O)N1C,1,3%,8%,10%,11%
C[N+](C)([O-])CCCNc1c2ccccc2nc2cccc([N+](=O)[O-])c12,41,90% (active),94% (active),96% (active),96% (active)
CC(=O)/C=C/c1cc([N+](=O)[O-])ccc1O,-30,-22%,9%,97% (active),98% (active)
CC1=CC(=O)C=CC1=Nc1cc(Cl)c(O)c(Cl)c1,-43,-31%,-30%,38%,89% (active)
O=[N+]([O-])c1ccc(/C=C\c2ccc3c(c2)OCO3)c([N+](=O)[O-])c1,1,2%,12%,24%,80% (active)
Cn1c(-c2ccc(/C=N\N3CCN(/N=C/c4ccc(-c5c[n+]6ccsc6n5C)cc4)CC3)cc2)c[n+]2ccsc12,16,10%,9%,14%,59%
